PubChem BioAssay (NCATS)
Results filed as inconclusive are left out. A number with no mark means an inactive call. Active and inactive are the calls of the source. Calls follow the shape of the dose curve; as a rule, active = well fitted cell-killing curve with a large enough effect; inconclusive = small, poorly fitted or top-dose-only effect, or effect the other way; inactive = flat fitted curve, though single readings scatter.

Assay: qHTS assay for cell viability of the p53RE-bla HCT-116 cell line (AID 743292); also: nearly all actives have a fitted effect of over 55% in size
Settings: p53RE-bla HCT-116 viability, ATP luminescence, 16 h; series mostly up to 95 µM; activity change, negative = cytotoxicity: at the top concentration
Source text: U.S. Tox21 Program National Center for Advancing Translational Sciences [NCATS] NIH Chemical Genomics Center [NCGC] U.S. Environmental Protection Agency [EPA] National Institutes of Environmental Health Sciences [NIEHS] National Toxicology Program [NTP] U.S. Food and Drug Administration [FDA] Tox21 Assay Overview: The CellTiter-Glo Luminescent Cell Viability Assay (Promega, Madison, WI) is a homogeneous method to determine the number of viable cells in culture based on quantitation of the ATP present, which signals the presence of metabolically active cells. This cell viability assay was used to screen environmental chemicals in the CellSensor p53RE-bla HCT-116 cell line (Invitrogen).
Tox21 Assay Protocol Summary: Cell viability after compound treatment was measured using a luciferase-coupled ATP quantitation assay (CellTiter-Glo viability assay, Promega, Madison, WI) in CellSensor p53RE-bla HCT-116 cell line (Invitrogen). Total intracellular ATP content corresponds to the number of metabolically competent cells after compound treatment. The cells were dispensed at 4,000 cells/5 uL/well in 1,536-well white/solid bottom assay plates using a Flying Reagent Dispenser (Aurora Discovery, San Diego, CA). The cells were incubated for 5 h at 37 C, followed by the addition of 23 nL of compounds dissolved in DMSO, positive controls or DMSO only using a pintool work station (Kalypsys, San Diego, CA). The assay plates were incubated for 16 h at 37 C, followed by the addition of 5 uL/well of CellTiter-Glo reagent. After 30 min incubation at room temperature, the luminescence intensity of the plates was measured using a ViewLux plate reader (PerkinElmer, Shelton, CT).
% is scaled to controls: 0 for no effect and ±100 for the full control effect.

| Compound | activity change, negative = cytotoxicity [%] | Potency |
| --- | --- | --- |
| CC(C)Cc1nccs1 | -0.651 |  |
| CCCCOCCOCCSC#N | 4.32 |  |
| CC/C=C/C#N | 8.45 |  |
| Nc1cccc2c(=O)[nH][nH]c(=O)c12 | -5.72 |  |
| NC(=S)NNC(N)=S |  | inactive |
| CCCCC(CC)COCC1CO1 (stereo not given) | -1.64 |  |
| COC(=O)CCCC(=O)OC | 6.38 |  |
| Cc1c(N)cccc1[N+](=O)[O-] | 1.61 |  |
| COC(=O)CC#N | 5.31 |  |
| NS(=O)(=O)O | 6.17 |  |
| O=c1[nH][nH]c(=O)c2cc([N+](=O)[O-])ccc12 | -2.1 |  |
| NC=O | 0.148 |  |
| Cc1cc(C2(c3cc(C)c(O)cc3C)OS(=O)(=O)c3ccccc32)c(C)cc1O | 15.9 |  |
| CC(=O)Nc1ccc(N)cc1 | -0.453 |  |
| CNc1ccc([N+](=O)[O-])cc1 | -6.28 |  |
| CC(=O)OC(C)C | 2.21 |  |
| O=Nc1ccc(NO)cc1 | -3.42 |  |
| NC(=O)NC(N)=O | 3.1 |  |
| Cc1cc(C)cc(N)c1 | -0.738 |  |
| Cc1ccc2ncccc2c1 | -2.76 |  |

| Compound | activity change, negative = cytotoxicity [%] | Potency |
| --- | --- | --- |
| CC(=O)c1ccc([N+](=O)[O-])cc1 | -9.51 |  |
| Nc1ccc(Cl)cc1[N+](=O)[O-] | -0.552 |  |
| O=[N+]([O-])c1ccccc1CCO | 7.08 |  |
| O=C(O)c1ccc(CO)o1 | 5.33 |  |
| c1ccc2[nH]cnc2c1 | -6.12 |  |
| O=C(O)c1ccccc1[N+](=O)[O-] | -8.54 |  |
| OC(CCl)CCl | 2.77 |  |
| CN(C)CCCNCCCN | 1.97 |  |
| Cc1c(C(=O)O)cccc1[N+](=O)[O-] | -1.44 |  |
| COc1cccc(N)c1 | 1.47 |  |
| CCCCCCCCC/C=C/CC1CC(=O)OC1=O (stereo not given) | -9.03 |  |
| CCCCCCC(=O)O | -1.45 |  |
| NC(=O)CCCCC(N)=O | 9.23 |  |
| Cc1nc2ccc(Cl)cc2[nH]1 | 9.39 |  |
| O=Cc1ccccc1Cl | 4.92 |  |
| Nc1ccc(F)cc1F | 3.17 |  |
| COCCOC(=O)c1ccccc1C(=O)OCCOC | 1.29 |  |
| CC/C(C)=N/O | -0.54 |  |
| CSc1ccc(C=O)cc1 | -5.4 |  |
| CCCC=O | -14 |  |
